Measured values published in PubChem BioAssay AID624267 (The Scripps Research Institute Molecular Screening Center, 2012).
Among all 360,000 compounds or so, about 1,400 (0.39%) were called active. The full list was thinned out, with actives kept by preference. Unmarked numbers belong to inactive results. Rule as the data show it: active = inhibition above about 21%; inactive = the rest.

What follows are molecules tested against Receptor-interacting serine/threonine-protein kinase 2 (Homo sapiens) (UniProt O43353) (assay: NOD2-RIPK2 binding disruptors in cells, primary screen, fluorescence, CHO cells, BLA complementation (AID 624267;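 also: 0% = vehicle only and 100% = reference blocker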)). Details: CHO BLA complementation NOD2-RIPK2, CCF4 ratio; at 4.98 µM; hits give high values.
Sequence of Receptor-interacting serine/threonine-protein kinase 2 (Homo sapiens) (O43353 whole entry, looked up): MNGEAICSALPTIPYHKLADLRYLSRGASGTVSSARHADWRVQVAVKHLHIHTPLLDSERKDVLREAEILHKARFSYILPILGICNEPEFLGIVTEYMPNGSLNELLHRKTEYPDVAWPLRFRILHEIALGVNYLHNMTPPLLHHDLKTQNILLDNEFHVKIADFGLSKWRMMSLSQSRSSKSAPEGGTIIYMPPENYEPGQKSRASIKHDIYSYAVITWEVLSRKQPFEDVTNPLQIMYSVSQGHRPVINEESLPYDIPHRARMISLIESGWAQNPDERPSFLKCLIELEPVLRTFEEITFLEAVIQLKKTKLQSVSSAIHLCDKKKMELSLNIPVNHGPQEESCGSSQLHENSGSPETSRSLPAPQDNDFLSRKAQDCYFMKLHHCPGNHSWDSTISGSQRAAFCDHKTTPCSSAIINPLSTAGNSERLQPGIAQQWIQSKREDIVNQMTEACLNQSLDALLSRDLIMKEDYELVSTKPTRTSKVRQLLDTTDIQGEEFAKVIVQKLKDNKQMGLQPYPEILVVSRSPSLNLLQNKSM
`O=C(COc1ccccc1Cl)Nc1ccc(C(=O)c2ccc(C(=O)O)cc2)cc1` was tested, and the inhibition was 2.32%.
For `Cc1ccnc(NS(=O)(=O)c2ccc(NC(=O)c3oc4ccccc4c3C)cc2)n1`, the inhibition was 7.08%.
For `CC(Oc1ccccc1)C(=O)Nc1oc(-c2ccco2)c(-c2ccco2)c1C#N` (configuration not stated), the inhibition was -14.4%.
In the case of `O=C1C(=O)N(CC2COc3ccccc3O2)c2ccccc21` (configuration not stated), the inhibition is reported as 22.5% (active).
In the case of `O=C(N[C@@H](Cc1ccccc1)C(=O)OCc1ccccc1)c1nc[nH]c1C(=O)N[C@@H](Cc1ccccc1)C(=O)OCc1ccccc1`, the inhibition is reported as -4.2%.
`O[C@H]1C[C@H](c2ccc(Cl)cc2)N(Cc2cccs2)C[C@@H]1n1cc(C2CC2)nn1` was tested, and the inhibition was 21.6% (active).
With `Cc1ccc(C(=O)Nc2c(-c3ccccc3)[nH][nH]c2=O)cc1` the inhibition was -2.83%.
`O=[N+]([O-])c1ccc(C(S(=O)(=O)Cc2ccccc2)S(=O)(=O)Cc2ccccc2)cc1` showed an inhibition of -0.41%.
`Cc1cc(NC(=O)CN2CCC(O)(c3cccc(F)c3)CC2)no1` gave an inhibition of -7.88%.
`O=C(Cc1cccs1)Nc1ccc([N+](=O)[O-])cc1` was tested, and the inhibition was 3.09%.
For `Cc1ncoc1C(=O)N1CCCC(C(=O)c2ccc3c4c(cccc24)CC3)C1` (configuration not stated), the inhibition was 1.4%.
In the case of `O=C1/C(=C\c2ccc([N+](=O)[O-])cc2)CS(=O)(=O)C/C1=C/c1ccc([N+](=O)[O-])cc1`, the inhibition is reported as 44.6% (active).
For `CCC1Sc2ccc(S(=O)(=O)CCC(=O)NCc3cccs3)cc2NC1=O` (configuration not stated), the inhibition was -15.1%.
`COc1ccc(NC(C)=O)cc1NC(=O)CN1CCN(C2c3ccccc3-c3ccccc32)CC1` showed an inhibition of -1.12%.
Work on `CC(=O)Nc1ccc(CNc2nc(NCCN(C)C)nc3cc(-c4ccccc4)sc23)cc1` yielded an inhibition of 11.1%.
`CN1CCN(S(=O)(=O)c2cccc(C(=O)N3CCc4ccccc43)c2)CC1` showed an inhibition of 2.86%.
`Cc1cccc2sc(N(CCCN(C)C)C(=O)CCS(=O)(=O)c3ccccc3)nc12` was tested, and the inhibition was 24.6% (active).
With `Cc1ccccc1CS(=O)(=O)CC1(O)CCN(C(=O)c2cccc(C(F)(F)F)c2)CC1` the inhibition was -2.24%.
For `COc1ccc(CCNC(=O)CCc2cn(C)c3ccccc23)c(OC)c1`, the inhibition was 3.29%.
`CCSc1ccccc1C(=O)Nc1ccc2c(c1)OCO2` was tested, and the inhibition was 1.86%.
`O=C(CSc1ncn[nH]1)Nc1nsc(-c2ccccc2)n1` showed an inhibition of 1.03%.
`CCN(C(=O)COC(=O)C1CCN(S(=O)(=O)c2ccc(C)c(C)c2)CC1)C1CCS(=O)(=O)C1` (configuration not stated) was tested, and the inhibition was -0.71%.
`O=C(c1cccc(-n2cccc2)c1)N1CCN(S(=O)(=O)c2ccc(F)cc2)CC1` was tested, and the inhibition was -0.82%.
`COc1ccc(OC)c(CN2C(=O)CCC2(C)C(=O)NC2CCCCCC2)c1` (configuration not stated) was tested, and the inhibition was -0.24%.
`CCC(CC)COC(=O)C1=C(C)NC(=O)NC1c1ccc([N+](=O)[O-])cc1` (configuration not stated) was tested, and the inhibition was 7.52%.
For `O=C(Cc1csc(Nc2nc(=S)[nH]c3ccccc23)n1)NCCCN1CCN(c2cccc(Cl)c2)CC1`, the inhibition was 38.1% (active).
In the case of `CC1CC(C)CN(S(=O)(=O)c2cccc(C(=O)N3C(=O)c4cccc(N)c4C3=O)c2)C1` (configuration not stated), the inhibition is reported as 30.1% (active).
With `CN(C)CCCNC(=S)N1CCC(c2nc3ccccc3[nH]2)CC1` the inhibition was -7.82%.
Work on `CCCCCNC(=O)C(c1ccc(OC)cc1)n1c(=O)c(-c2ccccc2)nc2ccccc21` (configuration not stated) yielded an inhibition of -13.6%.
In the case of `CCc1ccc(OC2(C)CCN(CCOc3ccc(C)cc3)C2)cc1` (configuration not stated), the inhibition is reported as 0.79%.
For `Nc1ncnc2c1ncn2[C@@H]1O[C@H](C(=O)NS(=O)(=O)c2c(Cl)nc3sccn23)[C@@H](O)[C@H]1O`, the inhibition was -5.91%.
Work on `CC(=O)c1cc(C#N)c(N2CC(C)OC(C)C2)nc1C` (configuration not stated) yielded an inhibition of 0.19%.
`c1csc(-c2nnc(COc3ncnc4sccc34)o2)c1` gave an inhibition of 2.97%.
`O=C(Nc1ccccc1)c1nnsc1S(=O)(=O)c1ccc(Cl)cc1` was tested, and the inhibition was 56.9% (active).
Molecule `CC(=O)N1c2ccccc2N(Cc2ccc([N+](=O)[O-])cc2)C(=O)C1(C)C` has an inhibition of -3.82%.
Molecule `Cc1ccc(S(=O)(=O)NC(=O)N2CCCN(Cc3ccc(F)cc3)CC2)cc1` has an inhibition of 8.13%.
With `COC(=O)Cc1cc(=O)oc2c(C)c(O)ccc12` the inhibition was 33.2% (active).
In the case of `Cn1nnnc1SCC(=O)NNC(=O)c1ccc(Br)cc1`, the inhibition is reported as -2.01%.
`O=C(Cn1nc(C(=O)O)c2ccccc2c1=O)Nc1ccc(F)cc1` gave an inhibition of -5.34%.
In the case of `O=C(/C=C(O)/C=C/c1ccc(O)cc1)/C=C/c1ccc(O)cc1`, the inhibition is reported as 56.9% (active).
In the case of `COc1ccc(C)cc1NC(=S)Nc1ccccc1SC`, the inhibition is reported as -5.8%.
For `CCCOC(=O)c1ccc(N2C(=O)c3ccccc3C2=O)cc1`, the inhibition was 1.19%.
In the case of `Cc1cccc(COc2ccccc2/C=N/Nc2ccc([N+](=O)[O-])cc2)c1`, the inhibition is reported as 31.1% (active).
Molecule `COc1ccccc1Oc1ccc(N2CC(C(=O)OCC(=O)c3ccc(F)cc3)CC2=O)cc1` (configuration not stated) has an inhibition of -13.1%.
`CC(OC(=O)CNS(=O)(=O)/C=C/c1ccccc1)C(=O)Nc1ccc(S(=O)(=O)N2CCCC2)cc1` (configuration not stated) gave an inhibition of -14.5%.
Work on `O=C1/C(=C/c2cccs2)CCC1C1CCCC1` (configuration not stated) yielded an inhibition of -6.88%.
`COc1ccc(C2CC(c3cccs3)=NN2c2nc(C)c(C(C)=O)s2)cc1OC` (configuration not stated) gave an inhibition of 6.76%.
In the case of `C[C@H]1CN([C@@H](C)CO)C(=O)c2cc(-c3cccc(F)c3)cnc2O[C@@H]1CN(C)S(C)(=O)=O`, the inhibition is reported as 21.8% (active).
`CCCCN(CCCC)CCCNC(=O)CN1C(=O)COc2ccc(S(=O)(=O)N3CCC(C)CC3)cc21` was tested, and the inhibition was -2.68%.
`CCCCC(CC(C)O)c1n[nH]c(=S)n1-c1ccccc1` (configuration not stated) gave an inhibition of -17.4%.
With `COc1ccccc1C(=O)Nc1nc2nc(-c3ccccc3)cc(=O)n2[nH]1` the inhibition was -2.48%.
`O=C(CSc1ncn[nH]1)Nc1nc(-c2cccc([N+](=O)[O-])c2)cs1` was tested, and the inhibition was 21.5% (active).
In the case of `O=[N+]([O-])c1ccc(CN2CC(N3CC=CC3)CS2(=O)=O)cc1` (configuration not stated), the inhibition is reported as -11%.
Molecule `CCOc1ccc(S(=O)(=O)N2CCN(C(=O)c3oc4ccccc4c3C)CC2)cc1` has an inhibition of -8.52%.
In the case of `COc1cc(NS(=O)(=O)c2ccc3ccccc3c2)c2ncccc2c1`, the inhibition is reported as 29.3% (active).
For `Cc1ccc(N(C(=O)c2sc(C)nc2C)C(C(=O)NC(C)(C)C)c2ccncc2)cc1` (configuration not stated), the inhibition was -19.7%.
`COc1cc(C=NC2CCCCC2)ccc1O` showed an inhibition of 0.2%.
In the case of `COCCN(C(=O)CSCc1ccc(C)cc1)c1c(N)n(CC(C)C)c(=O)[nH]c1=O`, the inhibition is reported as -4.76%.
For `O=C1C(=O)N(c2ccccc2)c2ccccc21`, the inhibition was 9.77%.
`Cc1ccc(S(=O)(=O)n2cnc3ccccc32)c(C)c1` gave an inhibition of 3.17%.
Work on `CN(C)S(=O)(=O)c1cccc(C(=O)OCC(=O)N2CCCC2=O)c1` yielded an inhibition of -8.86%.
`CCN(C(=O)CSc1cccc[n+]1[O-])c1ccccc1` showed an inhibition of 1.91%.
For `CCOc1ccc2c(=O)c(-c3ccc4c(c3)OCCCO4)c(C)oc2c1`, the inhibition was -5.36%.
`COc1ccc(NC(=O)COC(=O)c2n[nH]c3ccccc23)c(OC)c1` was tested, and the inhibition was 2.43%.
For `O=C1C=C(c2ccc(Cl)cc2)C(=O)N1Nc1ccccc1`, the inhibition was 34.1% (active).
For `COc1cccc(C(=O)OCc2cc(=O)oc3c(C)c(C)ccc23)c1OC`, the inhibition was -0.79%.
In the case of `CCn1cc(C(=O)NCC2COc3ccccc3O2)c2cc(OC)c(OC)cc2c1=O` (configuration not stated), the inhibition is reported as -5.84%.
With `CCOC(=O)C1=C(c2ccccc2)NC(=O)NC1c1cc(OCC)c(O)c([N+](=O)[O-])c1` (configuration not stated) the inhibition was 6.34%.
Work on `Cc1cc(C)n2nc(C(=O)OCC(=O)N(CCC#N)c3ccc(F)cc3)nc2n1` yielded an inhibition of 5.67%.
In the case of `Cc1ccc(C)c(NS(=O)(=O)c2c(C)[nH]c(C)c2C(=O)N2CCCCC2)c1`, the inhibition is reported as -5.02%.
With `COc1ccc(C(CNC(=O)COc2ccc([N+](=O)[O-])cc2)N2CCCCC2)cc1` (configuration not stated) the inhibition was 0.77%.
In the case of `COc1ccccc1N1N=C(c2cccs2)CC1c1ccccc1` (configuration not stated), the inhibition is reported as 49.9% (active).
With `CCCc1ccc(-c2csc(NC(=O)Cc3cccs3)n2)cc1` the inhibition was 21.1% (active).
Work on `FC(F)Oc1ccccc1C1CC(c2ccc(Br)s2)Nc2ncnn21` (configuration not stated) yielded an inhibition of -2.05%.
Molecule `O=C(Cc1ccccc1)Nc1c(Cl)ccc2nsnc12` has an inhibition of -10.4%.
`Cc1ccccc1OCCOc1ccc([N+](=O)[O-])cc1/C=N/n1cnnc1` gave an inhibition of 7.18%.
`O=C(CNC(=O)c1ccccc1)NCC(=O)OCc1ccc(Cl)cc1` showed an inhibition of 1.19%.
Work on `[O-][n+]1onc2c1CCc1[nH]c(-c3ccccc3)nc1-2` yielded an inhibition of -6.67%.
`COC(C)(C)[C@]12CC(O)(C(C)C)ON1[C@H]1CCCCC1N2O` (some centres not stated) gave an inhibition of -0.99%.
`Cc1csc(NC(=O)C2CCCN2C(=O)OCC(C)C)n1` (configuration not stated) gave an inhibition of -2.47%.
With `Cn1c(SCC(=O)C(C)(C)C)nnc1-c1ccccn1` the inhibition was 2.6%.
Molecule `NS(=O)(=O)c1cccc(NC(=O)COC(=O)c2cc([N+](=O)[O-])ccc2N2CCCC2)c1` has an inhibition of -11.1%.
With `CC(C=Cc1ccccc1)=NNS(=O)(=O)c1ccc([N+](=O)[O-])cc1` the inhibition was 3.79%.
`O=C1c2cccc3c([N+](=O)[O-])ccc(c23)C(=O)N1CC1CCCO1` (configuration not stated) was tested, and the inhibition was 80.1% (active).
`COCCCNC(=S)N1CCCC(c2nc3cc(C)c(C)cc3[nH]2)C1` (configuration not stated) was tested, and the inhibition was -3.68%.
In the case of `COc1ccc(C2CC(c3cccs3)Nc3nnnn32)cc1` (configuration not stated), the inhibition is reported as -2.81%.
`CCN(CCO)C(=S)Nc1cc(C(=O)OC)ccc1C(=O)OC` was tested, and the inhibition was -1.65%.
